Among the data in PubChem BioAssay (NCI) are growth values, retold here.

Holding throughout (assay): NCI-60 one-dose screen, 48 h (100 = growth as untreated, 0 = no growth, -100 = all killed)
Common to all, as to conditions: 10 µM unless noted

Experiment [1] deals with HCT-15 colon.
The subject of experiment [2] is HT29 colon.
Experiment [3] relates to SNB-75 CNS.
Experiment [4] has as its system SNB-19 CNS.
The subject of experiment [5] is U251 CNS.
Experiment [6] deals with PC-3 prostate.
For experiment [7], the system named is SK-MEL-5 melanoma.
For experiment [8], the system named is UACC-62 melanoma.
Experiment [9] has as its system LOX IMVI melanoma.
The test system of experiment [10] is SK-MEL-28 melanoma.
Experiment [11] deals with SK-MEL-2 melanoma.
Experiment [12] concerns EKVX NSCLC.
The test system of experiment [13] is SN12C renal.
Experiment [14] deals with UO-31 renal.
Experiment [15] deals with TK-10 renal.
In experiment [16] the test system is CAKI-1 renal.
Experiment [17] has as its system A498 renal.
Experiment [18] deals with CCRF-CEM leukemia.
In experiment [19] the test system is MOLT-4 leukemia.
Experiment [20] deals with ACHN renal.

Each structure is given as a SMILES string. The panel holds about 83,000 compounds, 20% with a hit somewhere; the sample as a whole holds those more often.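 Negative percent growth values reflect cell death: -40 means 40% of the cells present at the start died, and -100 means all died.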 Unmarked numbers belong to inactive results. The source made the active and inactive calls. Rule for the calls: active = growth percent below 10; inactive = the rest.

On to `COc1ccc(OC)c(Nc2nnc(-c3ccc(Cl)cc3)o2)c1`, for which the growth in experiment [1] was 96%; in experiment [2], 48.9%; in experiment [3], 59.4%; in [4], 58.4%; in experiment [5], 2.55% (active); in experiment [6], 88.4%. Besides, the growth in [7] was 104%; in experiment [8], 97.5%; in experiment [9] it was 73.8%; in experiment [10], 102%; in experiment [11] it was 96.9%; in [12], 82.5%. Besides, the growth in [13] is 90.1%; in [14], 51.8%; in experiment [15] it was 36%; in experiment [16], 65.3%; in experiment [17] it was 96%; in experiment [18], 108%. Also, the growth in experiment [19] was 88.5%.
As to `O=C(CN1CCN(c2cc3c(cc2F)c(=O)c(C(=O)O)cn3C2CC2)CC1)N/N=C/c1ccncc1`, the growth in experiment [1] was 97.5%; in experiment [2], 97.8%; in experiment [3], 89.1%; in [4], 92.8%; in experiment [5] it was 98.8%; in [6], 91.7%. Further, the growth in experiment [7] was 96.9%; in [8], 95.7%; in [9], 99.8%; in [10], 106%; in experiment [11], 105%; in experiment [12] it was 98.3%. Also, the growth in [13] is 106%; in experiment [14], 90.6%; in [15], 91.6%; in [16], 93.8%; in experiment [17] it was 96.4%; in [18] it was 94%. Moreover, the growth in experiment [19] was 101%.
For `CCSC1=CC(=O)c2ccccc2C1=O`, the growth in experiment [1] was 73%; in experiment [2], 105%; in [3], 52.8%; in experiment [4], 87.6%; in experiment [5] it was 79.1%; in experiment [6], 73%. In addition, the growth in [7] is 50.8%; in experiment [8], 59.1%; in experiment [9] it was 47.7%; in experiment [10], 36.7%; in [11], 94.2%; in experiment [12] it was 92.8%. Besides, the growth in experiment [13] was 82.8%; in experiment [14], 27%; in [15] it was 89%; in [16], 32.2%; in experiment [17] it was 97.8%; in experiment [18], -6.88% (active). The growth in experiment [19] is 5.83% (active).
On to `CCCCCCCC/C=C\CCCCCCCCOc1ccc(CC(=O)NCC[N+](C)(C)C)cc1`, for which the growth in [1] is 60.4%; in experiment [2], 24.5%; in experiment [3], 34.6%; in experiment [4], 13.4%; in experiment [5] it was 16.9%; in [6], 4.88% (active). Also, the growth was 87.3% in experiment [7]; 61.3% in experiment [8]; 83.2% in experiment [9]; 91.7% in experiment [10]; 101% in experiment [11]; 87.8% in experiment [12]. In addition, the growth was 50% in experiment [13]; 92.8% in experiment [14]; 24.6% in experiment [15]; 44.6% in experiment [16]; 68.9% in [17]; 54.6% in experiment [18]. Moreover, in experiment [19], the growth was 75.1%.
Take `O=C1NC(=Nc2ccc(O)cc2)S/C1=C\c1cccs1`: the growth in [1] was 20.9%; in experiment [2] it was 89.7%; in [3] it was -12.7% (active); in [4], 32.4%; in experiment [5], 25.2%; in experiment [6], -1.89% (active). Also, the growth in [7] is 47.8%; in [8] it was 46.1%; in experiment [9], 32.1%; in [10], 75.6%; in [11], 97.9%; in [12] it was 38.8%. In addition, the growth in experiment [13] was 46.1%; in [14] it was 52.5%; in experiment [15], 69.3%; in experiment [16], 40.9%; in experiment [17] it was 15.9%; in [18], 11.9%. In addition, the growth in experiment [19] is 23.1%.
Turning to `CC1(C)CC[C@]2(C(=O)O)CC[C@]3(C)C(=CC[C@@H]4[C@@]5(C)C[C@@H](Cc6cn([C@@H]7O[C@H](CO)[C@@H](O)[C@H](O)[C@H]7O)nn6)[C@H](O)C(C)(C)[C@@H]5CC[C@]43C)[C@@H]2C1`, the growth in [1] was 106%; in [2] it was 99.1%; in [3], 92%; in experiment [4], 97%; in experiment [5], 92%; in experiment [6], 93.4%. For the same molecule, the growth in experiment [7] is 100%; in experiment [8], 93.2%; in experiment [9] it was 99.4%; in experiment [10], 103%; in experiment [11], 113%; in experiment [12], 99.4%. Also, the growth was 99.7% in experiment [13]; 96.3% in experiment [14]; 93.6% in experiment [15]; 100% in [20]; 98.3% in experiment [16]; 98.8% in [17]. Further, the values for the growth in experiment [18] and in [19] were 96.4% and 83.4%, respectively.
On to `Cc1c2cc[nH]c(=O)c2c(C)c2c1[nH]c1ccc(OC(=O)c3ccccc3)cc12`, for which the growth in experiment [1] was 27.9%; in experiment [2] it was 34.1%; in [3], 39.9%; in [4], 45%; in experiment [5], 29.2%; in experiment [6], 35.9%. The growth is -26.9% (active) in [7]; 28.5% in experiment [8]; 13.7% in [9]; 25.2% in experiment [10]; 23.7% in [11]; 19.7% in experiment [12]. In addition, the growth was 32.3% in experiment [13]; 12.9% in [14]; 34% in experiment [15]; -9.28% (active) in experiment [20]; 29.1% in experiment [16]; 61.2% in experiment [17]. Further, the growth in experiment [18] is 29.4%; in experiment [19], 6.99% (active).
